About 83,000 compounds went through this panel and 20% of them were active in at least one assay; those are over-represented in the sample as a whole.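 Negative percent growth values reflect cell death: -40 means 40% of the cells present at the start died, and -100 means all died.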 The source made the active and inactive calls. The calls were made as follows: active = growth percent below 10; inactive = the rest.
Assays:
Assay in all cases: NCI-60 one-dose screen, 48 h (100 = growth as untreated, 0 = no growth, -100 = all killed)
Settings in all cases: 10 µM unless noted
T-47D breast = tested on: T-47D breast
BT-549 breast = tested on: BT-549 breast
MDA-MB-435 melanoma = tested on: MDA-MB-435 melanoma
SW-620 colon = tested on: SW-620 colon
MCF7 breast = tested on: MCF7 breast
HCT-116 colon = tested on: HCT-116 colon
HCC-2998 colon = tested on: HCC-2998 colon
KM12 colon = tested on: KM12 colon

Measured: growth

N#Cc1c(N2CCOCC2)nc(=S)[nH]c1-c1ccccc1
inactive: T-47D breast 37.3% | BT-549 breast 57.7% | MDA-MB-435 melanoma 82.2% | SW-620 colon 82.1% | MCF7 breast 56.6% | HCT-116 colon 86.6% | HCC-2998 colon 79.1% | KM12 colon 77.6%

NS(=O)(=O)c1ccc(N/C=C/C(=O)c2cc3ccccc3oc2=O)cc1
inactive: T-47D breast 89.1% | BT-549 breast 95.5% | MDA-MB-435 melanoma 100% | SW-620 colon 95.5% | MCF7 breast 68.8% | HCT-116 colon 97.1% | HCC-2998 colon 109% | KM12 colon 98.2%

CCOC(=O)CSc1nc2sc3c(c2c(=O)n1-c1ccc([N+](=O)[O-])cc1)CCCCC3
inactive: T-47D breast 76.7% | BT-549 breast 97.2% | MDA-MB-435 melanoma 77.3% | SW-620 colon 81.3% | MCF7 breast 76.2% | HCT-116 colon 51.3% | HCC-2998 colon 82% | KM12 colon 89.7%

COc1ccc(-c2nnc(SCC(=O)Nc3ccc(/C(C)=N\O)cc3)n2-c2ccccc2)cc1OC
inactive: T-47D breast 68% | BT-549 breast 65.2% | MDA-MB-435 melanoma 104% | SW-620 colon 115% | MCF7 breast 69.2% | HCT-116 colon 69.2% | HCC-2998 colon 94% | KM12 colon 106%

CCCCCCCCn1ccc2cc(NC(=O)Cn3cc(CN4CCOCC4)nn3)ccc21
inactive: T-47D breast 93.4% | BT-549 breast 78.2% | MDA-MB-435 melanoma 99.7% | SW-620 colon 97.4% | MCF7 breast 89.5% | HCT-116 colon 92.5% | HCC-2998 colon 113% | KM12 colon 93.3%

CS(=O)(=O)Nc1cncc(-c2ccc3ncnc(Nc4ccc(F)c(Cl)c4)c3c2)c1
active: T-47D breast -9.57%
inactive: BT-549 breast 32.4% | MDA-MB-435 melanoma 49% | SW-620 colon 43.1% | MCF7 breast 13.1% | HCT-116 colon 19.6% | HCC-2998 colon 66% | KM12 colon 59.4%

CC[C@H](CC[C@@H](C)[C@H]1CC[C@H]2[C@@H]3CC[C@@H]4CC(=O)/C(=C\c5ccncc5)C[C@]4(C)[C@H]3CC[C@]12C)C(C)C
inactive: T-47D breast 100% | BT-549 breast 95.2% | MDA-MB-435 melanoma 101% | SW-620 colon 102% | MCF7 breast 95.7% | HCT-116 colon 103% | HCC-2998 colon 104% | KM12 colon 102%

CCOC(=O)Cn1c(=O)c2c3ccccc3n(C)c2n2nnc(-c3ccccc3)c12
inactive: T-47D breast 95.1% | BT-549 breast 104% | MDA-MB-435 melanoma 99.1% | SW-620 colon 95.7% | MCF7 breast 81.8% | HCT-116 colon 65% | HCC-2998 colon 67.8% | KM12 colon 99.7%

c1ccc(CCc2ccccc2-c2cc(-c3ccccc3)on2)cc1
inactive: T-47D breast 55.4% | BT-549 breast 102% | MDA-MB-435 melanoma 105% | SW-620 colon 91% | MCF7 breast 74.7% | HCT-116 colon 59.8% | HCC-2998 colon 90.4% | KM12 colon 87.5%

N/C(=N\c1nc2ccccc2s1)NC(=NC1CCCCC1)NC1CCCCC1
inactive: T-47D breast 13.2% | BT-549 breast 47.6% | KM12 colon 27.5%
active: MDA-MB-435 melanoma -33.7% | SW-620 colon 0.593% | MCF7 breast -42.4% | HCT-116 colon 0.368% | HCC-2998 colon -88.6%

COc1ccc(OC)c(-c2cn3nc(-c4c[nH]c5ccc(Br)cc45)sc3n2)c1
active: SW-620 colon -3.33%
inactive: T-47D breast 35.2% | BT-549 breast 76.2% | MDA-MB-435 melanoma 24% | MCF7 breast 12.5% | HCT-116 colon 13.2% | HCC-2998 colon 27.2% | KM12 colon 11%

N#Cc1c(-c2cccc([N+](=O)[O-])c2)cc(-c2ccc(Nc3nc(Nc4ccc(F)cc4)nc(Nc4ccc(F)cc4)n3)cc2)nc1N
inactive: T-47D breast 115% | BT-549 breast 173% | MDA-MB-435 melanoma 112% | SW-620 colon 108% | MCF7 breast 291% | HCT-116 colon 108% | HCC-2998 colon 113% | KM12 colon 114%

O=C(O)CCCc1cnc2c3sccc3nc(SCc3c(Cl)cccc3Cl)n12
inactive: T-47D breast 24.9% | BT-549 breast 44.8% | SW-620 colon 27.3% | MCF7 breast 26.5% | HCT-116 colon 21.7% | HCC-2998 colon 81.1% | KM12 colon 21.7%
active: MDA-MB-435 melanoma 6.44%

COc1ccc(-c2cc(-c3ccc(OC)cc3)nc(NCCCNc3ccnc4cc(Cl)ccc34)n2)cc1
inactive: T-47D breast 89.3% | BT-549 breast 81.2% | KM12 colon 44.8%
active: MDA-MB-435 melanoma -69.9% | SW-620 colon -39.7% | MCF7 breast -54.2% | HCT-116 colon -84.9% | HCC-2998 colon -56.4%

COc1ccc2c(c1)c(-c1nc(-c3cn(C)c4ncccc34)cs1)cn2CCO
inactive: T-47D breast 10.1% | BT-549 breast 76.9% | MDA-MB-435 melanoma 86.5% | SW-620 colon 93.6% | MCF7 breast 12% | HCT-116 colon 74.2% | HCC-2998 colon 95.1% | KM12 colon 49.5%

CC[C@H](Nc1nc(N)nc(C)c1C#N)c1nc2cccc(NCCCCCC(=O)NO)c2c(=O)n1-c1ccccc1
active: T-47D breast 1.28%
inactive: BT-549 breast 39.4% | MDA-MB-435 melanoma 64.1% | SW-620 colon 68.3% | MCF7 breast 31.5% | HCT-116 colon 71.3% | HCC-2998 colon 87% | KM12 colon 80.3%

COc1cccc(C(=O)OCC(O)C(=O)NC23CC4CC(CC(C4)C2)C3)c1 (stereo not drawn)
inactive: T-47D breast 98.3% | BT-549 breast 102% | MDA-MB-435 melanoma 97.6% | SW-620 colon 99.6% | MCF7 breast 89.1% | HCT-116 colon 96.7% | HCC-2998 colon 105% | KM12 colon 108%

C=CCCC(=O)N1C=CC(=O)[C@H](O)[C@@H]1/C=C/c1ccccc1
inactive: T-47D breast 39.7% [100 µM] | BT-549 breast 59.6% [100 µM] | MDA-MB-435 melanoma 59.6% [100 µM] | SW-620 colon 40.6% [100 µM] | MCF7 breast 19.3% [100 µM] | HCT-116 colon 18.5% [100 µM] | HCC-2998 colon 42.5% [100 µM] | KM12 colon 33.3% [100 µM]

CCOc1ccc(/C=N\N=C\c2ccc(OCC)cc2)cc1
inactive: T-47D breast 94.7% | BT-549 breast 87.7% | MDA-MB-435 melanoma 109% | SW-620 colon 52.8% | MCF7 breast 67.5% | HCT-116 colon 45.5% | HCC-2998 colon 98% | KM12 colon 98.1%

CCOC(=O)/C=C/c1c(C)[nH]c(=O)[nH]c1=O
inactive: T-47D breast 102% | BT-549 breast 99.1% | MDA-MB-435 melanoma 109% | SW-620 colon 56.7% | MCF7 breast 69.6% | HCT-116 colon 53% | HCC-2998 colon 107% | KM12 colon 93.4%

NC(=S)N/N=C/c1cn(-c2ccccc2)nc1-c1cc2ccccc2oc1=O
active: MDA-MB-435 melanoma -47.5%
inactive: T-47D breast 47.8% | BT-549 breast 42.5% | SW-620 colon 22.7% | MCF7 breast 33.3% | HCT-116 colon 27.2% | HCC-2998 colon 88.4% | KM12 colon 30.9%

O=C(CN1C(=O)NC2NC(=O)NC21)N/N=C/c1ccc(Cl)cc1Cl (stereo not drawn)
inactive: T-47D breast 110% | BT-549 breast 98.9% | MDA-MB-435 melanoma 102% | SW-620 colon 104% | MCF7 breast 98% | HCT-116 colon 101% | HCC-2998 colon 110% | KM12 colon 105%

COc1cc(C(=O)C(=O)c2cc(OC)c(O)c(OC)c2)cc(OC)c1O
inactive: T-47D breast 98.1% | BT-549 breast 120% | MDA-MB-435 melanoma 103% | SW-620 colon 105% | MCF7 breast 96.5% | HCT-116 colon 104% | HCC-2998 colon 92.1% | KM12 colon 107%

CCN1C(=O)N(CC)C2C1NN=c1s/c(=C\c3ccccc3Br)c(=O)n12 (stereo not drawn)
active: MDA-MB-435 melanoma -15.7% | HCT-116 colon 6.2%
inactive: T-47D breast 85.5% | BT-549 breast 16.3% | SW-620 colon 20.3% | MCF7 breast 13.6% | HCC-2998 colon 10.7% | KM12 colon 10.3%

N=C(N)c1ccc(-c2ccc(-c3ccc(Cl)cc3)o2)o1
active: MDA-MB-435 melanoma -89.1% | SW-620 colon -69.7% | MCF7 breast -70.9% | HCT-116 colon -76.1% | HCC-2998 colon -81.1% | KM12 colon -84.9%
inactive: T-47D breast 26.5% | BT-549 breast 93.1%

CCN(CC)c1ccc(/C=N/NC(=O)c2ccc(Nc3ccnc(C(F)(F)F)c3)cc2)c(O)c1
active: T-47D breast -2.74% | BT-549 breast -2.72%
inactive: MDA-MB-435 melanoma 17.5% | SW-620 colon 41.5% | MCF7 breast 13.9% | HCT-116 colon 23.6% | HCC-2998 colon 38.3% | KM12 colon 24.6%

COc1ccc2c(c1)c(-c1nonc1-c1cn(C)c3ccc(OC)cc13)cn2C
inactive: T-47D breast 38.6% | BT-549 breast 45.7% | SW-620 colon 16.3% | MCF7 breast 20.7% | HCT-116 colon 19.2% | HCC-2998 colon 65.7% | KM12 colon 25.8%
active: MDA-MB-435 melanoma -25.4%

Nc1nc(C(=O)N/N=C/c2ccc(N3CCOCC3)cc2)nn1-c1ccc(S(N)(=O)=O)cc1
inactive: T-47D breast 108% | BT-549 breast 116% | MDA-MB-435 melanoma 104% | SW-620 colon 99.9% | MCF7 breast 103% | HCT-116 colon 101% | HCC-2998 colon 104% | KM12 colon 103%

COC(c1ccc2ccccc2c1)C(C)C(F)F (stereo not drawn)
inactive: T-47D breast 90% | BT-549 breast 95% | MDA-MB-435 melanoma 96% | SW-620 colon 106% | MCF7 breast 109% | HCT-116 colon 87.7% | HCC-2998 colon 114% | KM12 colon 107%

CC(O)c1ncc(/C=C2\SC(=S)N(Cc3ccccc3)C2=O)s1 (stereo not drawn)
inactive: T-47D breast 42.4% | BT-549 breast 92.9% | MDA-MB-435 melanoma 80.5% | SW-620 colon 90.3% | MCF7 breast 80.3% | HCT-116 colon 96% | HCC-2998 colon 120% | KM12 colon 81%

c1ccc2cc(Cn3c[n+](Cc4ccc5ccccc5c4)c4ccccc43)ccc2c1
active: T-47D breast -8.43% | BT-549 breast -82.7% | MDA-MB-435 melanoma -52.6% | SW-620 colon -3% | MCF7 breast -30.2% | HCT-116 colon -90.6% | HCC-2998 colon -53.3% | KM12 colon -85.9%
